Among the data in PubChem BioAssay (NCATS) are Potency and max response values, retold here.

Values without a mark were called inactive. Results filed as inconclusive are left out. Calls of active or inactive are those of the source. Unless noted, calls come from the whole dose curve; as a rule, active = well fitted curve in the direction sought with a large enough effect; inconclusive = small, poorly fitted or top-dose-only effect, or another doubt; inactive = no such curve, though single readings can be large; an effect the other way counts as inactive or inconclusive.

The target in assay [1] is T1, Hexokinase-4 (Homo sapiens) + Glucokinase regulatory protein (Homo sapiens) (UniProt P35557+Q14397). Nature of the assay: qHTS assay for inhibitors of recombinant human GCK-GKRP interaction: ADP-Glo assay (AID 743206).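 Note: plate controls were DMSO plus enzyme for no effect and no enzyme for full effect.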 The method, boiled down: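 GST-GCK and FLAG-GKRP (15 nM each in the dispensed mix, with 2 uM S6P) react with 0.4 mM ATP and 5 mM glucose (final) in Hepes pH 7.6 for 60 min at room temperature. ADP is measured by ADP-Glo luminescence.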
T1 sequence (P35557 whole entry, looked up): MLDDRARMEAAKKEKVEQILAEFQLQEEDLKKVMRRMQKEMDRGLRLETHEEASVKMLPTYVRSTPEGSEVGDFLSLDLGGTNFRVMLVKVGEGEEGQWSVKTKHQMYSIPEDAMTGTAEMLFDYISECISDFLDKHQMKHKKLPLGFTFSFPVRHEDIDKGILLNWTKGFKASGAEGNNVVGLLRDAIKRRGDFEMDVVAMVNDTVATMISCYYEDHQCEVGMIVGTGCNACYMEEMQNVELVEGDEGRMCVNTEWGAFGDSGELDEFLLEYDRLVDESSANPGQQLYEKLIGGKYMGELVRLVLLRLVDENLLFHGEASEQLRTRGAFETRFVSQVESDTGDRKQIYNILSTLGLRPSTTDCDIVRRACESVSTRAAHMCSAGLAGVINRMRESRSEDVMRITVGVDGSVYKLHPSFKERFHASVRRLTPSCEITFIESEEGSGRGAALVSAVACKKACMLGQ
T1 sequence (Q14397 whole entry, looked up): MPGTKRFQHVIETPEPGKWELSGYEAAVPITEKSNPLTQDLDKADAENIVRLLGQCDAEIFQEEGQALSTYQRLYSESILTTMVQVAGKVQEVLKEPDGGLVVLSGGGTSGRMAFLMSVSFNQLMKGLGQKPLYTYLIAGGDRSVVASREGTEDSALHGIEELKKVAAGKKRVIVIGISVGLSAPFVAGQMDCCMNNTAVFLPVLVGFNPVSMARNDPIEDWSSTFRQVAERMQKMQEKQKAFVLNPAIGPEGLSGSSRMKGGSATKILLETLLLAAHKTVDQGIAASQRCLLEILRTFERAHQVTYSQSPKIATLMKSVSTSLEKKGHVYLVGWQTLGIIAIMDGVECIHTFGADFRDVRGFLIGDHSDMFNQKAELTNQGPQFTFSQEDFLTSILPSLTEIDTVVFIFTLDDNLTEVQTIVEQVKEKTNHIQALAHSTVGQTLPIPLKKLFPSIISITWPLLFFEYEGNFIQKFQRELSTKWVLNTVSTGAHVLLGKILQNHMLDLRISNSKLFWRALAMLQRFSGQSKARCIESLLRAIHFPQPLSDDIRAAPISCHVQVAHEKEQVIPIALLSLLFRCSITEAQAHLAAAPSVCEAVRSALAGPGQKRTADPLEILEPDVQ
In general terms: In qHTS, concentration-response curves come from the screen itself.

Assay [2] concerns the target T1, Hexokinase-4 (Homo sapiens) + Glucokinase regulatory protein (Homo sapiens). The assay is described as follows: qHTS assay for inhibitors of recombinant human GCK-GKRP interaction: HTRF assay (AID 743207).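 Note: 0% = DMSO with GCK present and -100% = DMSO wells lacking GCK.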 The essentials: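 5 nM GST-GCK + 5 nM FLAG-GKRP + 2 uM S6P, pH 7.1 buffer (25 mM Hepes, 2 mM MgCl2, 25 mM KCl, 1 mM DTT, Tween/BSA); pin-transferred cpd; anti-FLAG XL665/anti-GST K; 60 min RT; HTRF.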

Assay [3] in a line: qHTS assay for measurement of the activity of small molecule inhibitors on Zika virus induced Caspase-3 activity in human astrocytoma cells (AID 1224859).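 Note: plate controls were ZIKV-infected untreated cells for no effect and uninfected cells for full effect.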 The essentials:
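In SNB-19 cells plated at 250 cells/well and grown 16-20 h, compounds were applied 1 h before ZIKV (2 FFU/cell). Six hours later caspase-3/7 luminescence was recorded.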

Assay [4] can be described thus: Natriuretic polypeptide receptor (hNpr1) antagonism - Pilot counterscreen GloSensor control cell line (AID 1347045; calls by dose curve; note: potency is the fitted concentration of half-maximal effect). The method, boiled down:
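This counterscreen uses HEK293 cells expressing the GIP/pGS-40F cGMP biosensor. Compound-treated cells are challenged with 50 uM sodium nitroprusside, and the luciferase signal is compared before and after stimulation.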
(In general: The purpose of a counterscreen is to sort out artefacts and off-target activity.)

In assay [5] the target is Atrial natriuretic peptide receptor 1 (Homo sapiens) (UniProt P16066). Nature of the assay: Natriuretic polypeptide receptor (hNpr1) antagonism - Pilot screen (AID 1347049; calls by dose curve;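 note: agonist-evoked cGMP luminescence read 20 min after hNppA addition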; note: potency is the fitted concentration of half-maximal effect). The method, boiled down: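 Readout is cGMP-driven firefly luciferase luminescence in HEK293 cells carrying hNpr1 and a PDE5-domain GloSensor, read before and 20 min after 0.1 nM hNppA stimulation. Cells had 2% substrate reagent for 2 h and test compound for 30 min.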
Chain of Atrial natriuretic peptide receptor 1 (Homo sapiens) (P16066 whole entry, looked up): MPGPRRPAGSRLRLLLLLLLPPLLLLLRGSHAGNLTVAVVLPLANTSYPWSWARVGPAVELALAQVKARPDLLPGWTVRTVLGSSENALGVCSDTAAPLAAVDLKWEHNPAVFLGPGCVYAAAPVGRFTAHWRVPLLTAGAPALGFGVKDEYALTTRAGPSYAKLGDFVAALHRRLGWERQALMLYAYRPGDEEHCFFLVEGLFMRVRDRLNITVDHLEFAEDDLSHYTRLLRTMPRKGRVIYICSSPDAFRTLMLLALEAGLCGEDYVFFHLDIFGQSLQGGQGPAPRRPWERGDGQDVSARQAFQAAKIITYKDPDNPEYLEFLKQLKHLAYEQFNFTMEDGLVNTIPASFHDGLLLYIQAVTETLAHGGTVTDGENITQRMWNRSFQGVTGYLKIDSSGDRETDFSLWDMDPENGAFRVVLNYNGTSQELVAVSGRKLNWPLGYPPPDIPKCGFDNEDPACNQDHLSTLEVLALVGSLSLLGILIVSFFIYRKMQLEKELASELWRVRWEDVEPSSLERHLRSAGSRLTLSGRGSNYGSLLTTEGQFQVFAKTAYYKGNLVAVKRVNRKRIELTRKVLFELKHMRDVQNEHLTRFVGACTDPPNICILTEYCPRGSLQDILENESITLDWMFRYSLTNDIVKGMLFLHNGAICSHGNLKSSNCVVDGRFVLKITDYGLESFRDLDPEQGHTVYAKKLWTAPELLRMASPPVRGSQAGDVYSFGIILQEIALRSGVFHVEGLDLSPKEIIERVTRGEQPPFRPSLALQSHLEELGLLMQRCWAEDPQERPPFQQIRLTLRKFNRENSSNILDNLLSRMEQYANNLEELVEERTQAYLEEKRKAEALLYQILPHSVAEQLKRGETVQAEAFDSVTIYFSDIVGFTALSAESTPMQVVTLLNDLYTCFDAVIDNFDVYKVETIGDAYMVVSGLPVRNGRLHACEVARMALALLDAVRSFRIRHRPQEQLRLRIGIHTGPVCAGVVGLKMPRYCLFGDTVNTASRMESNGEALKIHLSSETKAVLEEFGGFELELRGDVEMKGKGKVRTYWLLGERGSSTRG

Assay [6] deals with Atrial natriuretic peptide receptor 2 (Homo sapiens) (UniProt P20594). Nature of the assay: Natriuretic polypeptide receptor (hNpr2) antagonism - Pilot subtype selectivity assay (AID 1347050; calls by dose curve; note: % is set by controls: 0 for no effect and ±100 for the full control effect). The essentials: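 Pilot selectivity screen against hNpr2: HEK293 cGMP-sensor cells are treated with LOPAC1280 compounds, then with hNppC peptide at 1 nM final. The cGMP-driven luminescence change over 20 min at room temperature is the read-out.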
Chain of Atrial natriuretic peptide receptor 2 (Homo sapiens) (P20594 whole entry, looked up): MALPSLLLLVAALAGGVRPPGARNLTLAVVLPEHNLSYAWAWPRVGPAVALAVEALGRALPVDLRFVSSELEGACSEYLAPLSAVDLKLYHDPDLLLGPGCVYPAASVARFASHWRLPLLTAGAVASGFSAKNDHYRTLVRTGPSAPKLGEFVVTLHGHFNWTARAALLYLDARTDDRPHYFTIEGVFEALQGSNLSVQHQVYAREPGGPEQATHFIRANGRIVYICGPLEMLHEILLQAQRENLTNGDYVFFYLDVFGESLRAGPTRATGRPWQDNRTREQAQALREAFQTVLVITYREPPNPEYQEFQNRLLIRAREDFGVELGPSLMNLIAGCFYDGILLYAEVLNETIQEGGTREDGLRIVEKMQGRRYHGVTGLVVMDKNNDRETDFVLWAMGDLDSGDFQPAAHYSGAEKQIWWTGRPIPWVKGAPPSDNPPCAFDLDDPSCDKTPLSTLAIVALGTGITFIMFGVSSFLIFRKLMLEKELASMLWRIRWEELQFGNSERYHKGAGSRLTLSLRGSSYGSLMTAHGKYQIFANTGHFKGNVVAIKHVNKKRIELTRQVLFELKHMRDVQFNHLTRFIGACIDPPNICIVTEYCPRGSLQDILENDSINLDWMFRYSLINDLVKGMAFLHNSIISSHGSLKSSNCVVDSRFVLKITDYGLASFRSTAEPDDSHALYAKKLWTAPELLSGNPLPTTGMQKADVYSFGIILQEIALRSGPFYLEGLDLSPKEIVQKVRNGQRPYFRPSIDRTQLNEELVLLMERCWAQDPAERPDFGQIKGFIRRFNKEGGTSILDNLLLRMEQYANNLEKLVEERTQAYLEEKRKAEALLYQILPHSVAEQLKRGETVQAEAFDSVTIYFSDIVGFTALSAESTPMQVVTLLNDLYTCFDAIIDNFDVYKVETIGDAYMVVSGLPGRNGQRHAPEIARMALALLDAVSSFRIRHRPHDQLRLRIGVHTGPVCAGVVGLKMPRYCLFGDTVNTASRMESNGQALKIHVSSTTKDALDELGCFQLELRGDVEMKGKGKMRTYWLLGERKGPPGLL

The nature of assay [7]: NS1 protein of Zika virus - qHTS assay to identify small molecule inhibitors in human HEK 293 cells (AID 1347053).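 Note: series mostly up to about 46 µM; plate controls were infected untreated cells for no effect and uninfected cells for full effect; nearly all actives have a fitted effect of over 55% in size.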 The essentials: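 HEK 293; 20 h pre-culture, 37 C/5% CO2; cpd 1 h pre-infection; ZIKV MR766, MOI = 0.5, 24 h, 37 C; TR-FRET NS1 readout (two anti-NS1 Abs); norm. to no-virus vs infected.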
A short description of assay [8]: qHTS Assay for Identifying Gametocytocidal Compounds (AID 743244).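 For max response: % is set by controls: 0 for no effect and ±100 for the full control effect; actives lower the fluorescent signal which means gametocytes are killed.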 Note: potency is the fitted concentration of half-maximal effect. Conditions: P. falciparum 3D7 stage III-V gametocytes, alamarBlue, 72 h; max response: active compounds read low. The method, boiled down:
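Late gametocytes (III–V), P. falciparum 3D7; 72 h drug, then 24 h alamarBlue; resazurin reduction read by fluorescence.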

Assay [9] in a line: qHTS assay for cell viability of HEK293 cells (AID 743288). Note: % is set by controls: 0 for no effect and ±100 for the full control effect; nearly all actives have a fitted effect of over 50% in size. Conditions: ATP luminescence (CellTiter-Glo), 18 h; max response: active compounds read low. The essentials:
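HEK293 parental, 2,000 cells/well; ≥5 h pre-incubation 37 C; pintool compound addition; 18 h, 37 C; CellTiter-Glo 30 min RT; luminescence read.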

Assay [10] can be described thus: qHTS assay for cell viability of the p53RE-bla HCT-116 cell line (AID 743292). Note: nearly all actives have a fitted effect of over 55% in size. Note: potency is the fitted concentration of half-maximal effect. The method, boiled down: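 CellSensor p53RE-bla HCT-116 cells (4,000/well) pre-incubated 5 h at 37 C, then exposed to compounds in DMSO for 16 h at 37 C. Viability read as ATP content by CellTiter-Glo luminescence after 30 min at room temperature.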

In the case of `O=C(O)Cc1ccc(O)c(O)c1`, the Potency result in assay [1], in [2], in assay [3], in [4], in assay [5] and in assay [6] was “inactive” each time. Further, the Potency entry in assay [7] was “inactive”.

Take `O=C(O)c1cc(=O)cc(C(=O)O)[nH]1`: the Potency result in assay [1], in assay [2], in [3], in assay [4] and in [6] was “inactive” throughout.

For `Cc1cccc(C2CN(C)CCc3c2cc(O)c(O)c3Cl)c1` (configuration not stated), the Potency result in [1], in assay [2], in assay [3], in assay [4], in assay [5] and in [6] was “inactive” each time.

In the case of `C/C(=C\c1ccc(C(=O)O)cc1)c1ccc2c(c1)C(C)(C)CCC2(C)C`, the Potency entry in assay [2], in [3], in assay [5], in assay [6] and in assay [7] was “inactive” each time. Also, the max response was 19.4% in assay [8] and -16.6% in assay [9]. Also, the Potency in assay [10] is 39.8 µM (active).

For the molecule `CCN(CC)CCCCCCCCOC(=O)c1cc(OC)c(OC)c(OC)c1`, the Potency entry in assay [1], in assay [2], in assay [3], in [4], in [5] and in [6] was “inactive” each time. In addition, in assay [7], the Potency entry is “inactive”. Also, in assay [8], the max response was 31.2%.

Turning to `COc1ccc2c(c1)c(CC(=O)O)c(C)n2Cc1ccc(Cl)cc1`, the Potency result in [1], in assay [2], in [3], in assay [4], in assay [5] and in assay [6] was “inactive” in each case. Moreover, the max response in assay [8] was -11.4%.

For `CNc1ncnc2c1ncn2[C@H]1C[C@H](OP(=O)(O)O)[C@@H](COP(=O)(O)O)O1`, the Potency entry in assay [1], in [2], in assay [3], in [4] and in [5] was “inactive” in each case. Further, in assay [8], the max response was 21.7%.

For the molecule `NCCCCN=C(N)N`, the Potency result in [1], in assay [2], in assay [3], in assay [4] and in [6] was “inactive” in each case. The max response in [8] was 3.59%.

As to `N[C@@H](CCC(=O)N[C@H](CSN=O)C(=O)NCC(=O)O)C(=O)O`, the Potency result in assay [1], in [2], in [3], in [4], in [5] and in assay [6] was “inactive” in each case. Moreover, the max response in assay [8] was 16.7%.

For the molecule `NC1CCN(O)C1=O` (configuration not stated), the Potency entry in assay [1], in assay [2], in assay [3], in assay [5] and in assay [6] was “inactive” throughout. In [8], the max response is 19.4%.

`NCCS(=O)O`: the Potency entry in assay [1], in assay [2], in assay [3], in assay [5], in [6] and in assay [7] was “inactive” each time. Also, the max response in [8] is 18%.

For `O=C(O)c1cccnc1C(=O)O`, the Potency result in [1], in assay [2], in [3], in assay [4], in [6] and in assay [7] was “inactive” in each case. Besides, in assay [8], the max response is 4.44%.

Turning to `CCCc1c(OCCCOc2ccc(OCC(=O)O)cc2)ccc(C(C)=O)c1O`, the Potency result in [1], in [2], in assay [10], in assay [3], in assay [4] and in assay [5] was “inactive” in each case. Besides, the Potency entry in [6] and in [7] was “inactive” in each case. Further, the results for the max response in [8] and in assay [9] were 1.52% and -9.62%, respectively.

Regarding `COc1cc([C@@H]2c3cc4c(cc3[C@H](O)C3COC(=O)[C@@H]32)OCO4)cc(OC)c1OC` (some centres not stated), the Potency entry in [1], in assay [2], in assay [3], in assay [5] and in assay [7] was “inactive” each time.

For `NC1C=CC=C(C(=O)O)C1` (configuration not stated), the Potency entry in [1], in assay [2], in assay [3], in [4], in assay [5] and in assay [6] was “inactive” each time. In [7], the Potency entry is “inactive”. Also, the max response in assay [8] was -5.22%.

As for `COc1cc(/C=C(\C#N)C(=O)Nc2nnc(C(F)(F)F)s2)ccc1OCc1ccc(C(F)(F)F)cc1C(F)(F)F`, the Potency entry in assay [2], in assay [3] and in [7] was “inactive” throughout. The max response in assay [8] was 5.8%. In addition, the Potency in assay [4] is 14.7 µM (active); in assay [5], 23.9 µM (active).

Consider `N=C(N)c1ccccc1`, for which the Potency result in assay [1], in [2], in [3], in assay [4] and in assay [5] was “inactive” each time.

For `CC(C)NC[C@H](O)COc1ccc(CC(N)=O)cc1`, the Potency result in assay [2], in assay [3], in [4], in assay [5], in assay [6] and in assay [7] was “inactive” in each case. Moreover, the max response in assay [8] is 5.76%.

Regarding `NC(Cc1cccc(-c2ccccc2CP(=O)(O)O)c1)C(=O)O` (configuration not stated), the Potency entry in assay [1], in [2], in assay [3], in [4], in assay [5] and in assay [6] was “inactive” each time. In assay [7], the Potency entry is “inactive”.

For `c1ccc(CN2CCC3(CCCc4ccccc43)CC2)cc1`, the Potency result in [1], in [2], in assay [3], in assay [4], in assay [5] and in [6] was “inactive” in each case.

Consider `COc1cc2c(CCNC(C)=O)c[nH]c2cc1O`, for which the Potency entry in assay [1], in assay [2], in assay [3], in assay [4], in assay [5] and in [6] was “inactive” each time. The Potency result in assay [7] is “inactive”. Also, the max response in assay [8] was 18.4%.

In the case of `CC(C)[C@@H]1CC[C@@H](C)C[C@@H]1P(=O)(c1ccccc1)c1ccccc1`, the Potency entry in assay [1], in [2], in assay [3], in assay [4], in [6] and in [7] was “inactive” in each case. The max response in assay [8] is 7.79%.

`NC(=O)CNCCC(c1ccccc1)c1ccccc1`: the Potency result in [1], in assay [2], in [3], in [5], in assay [6] and in assay [7] was “inactive” each time.

As for `CN[C@H](CC(=O)O)C(=O)O`, the Potency result in assay [1], in assay [2], in assay [3], in assay [4], in assay [5] and in assay [6] was “inactive” in each case. Also, the Potency result in assay [7] is “inactive”. Moreover, the max response in [8] is 19.8%.

For the molecule `CN1CCN(c2nc3cc(C(F)(F)F)ccc3n3cccc23)CC1`, the Potency result in assay [1], in assay [2], in assay [3], in [4], in [5] and in assay [6] was “inactive” each time. For the same molecule, the Potency entry in assay [7] is “inactive”. The max response in assay [8] was 14.6%.

Turning to `CC[N+](CC)(CC)CC(=O)Nc1c(C)cccc1C`, the Potency result in assay [1], in assay [2], in [3], in assay [5], in assay [6] and in assay [7] was “inactive” throughout. Besides, in [8], the max response is 14.2%.

Turning to `CC(/C=C/c1cccc(Oc2ccc(F)cc2)c1)N(O)C(N)=O` (configuration not stated), the Potency entry in assay [1], in assay [2], in [3], in [4], in assay [5] and in assay [6] was “inactive” each time. Moreover, in assay [7], the Potency result was “inactive”.

For `NC[C@@H]1O[C@H](c2ccccc2)Cc2c1ccc(O)c2O`, the Potency result in [1], in assay [2], in [3], in assay [4] and in assay [6] was “inactive” throughout.

As to `CCSC(=N)N`, the Potency result in assay [1], in [2], in [3] and in [5] was “inactive” each time. In addition, the max response in assay [8] is 12.9%.

Take `N[C@@H](CS(=O)O)C(=O)O`: the Potency result in assay [2], in assay [3], in [4], in [5], in assay [6] and in assay [7] was “inactive” each time. In assay [8], the max response was 27.3%.

As for `NCCCNCCCCNCCCN`, the Potency result in [1], in [2], in [3], in [4], in [5] and in assay [6] was “inactive” in each case. In assay [7], the Potency result was “inactive”.

For `CNCCc1cnc(CCC(c2ccccc2)c2ccccc2)[nH]1`, the Potency entry in [1], in assay [2], in assay [3], in assay [4] and in assay [5] was “inactive” each time. Besides, the Potency in assay [8] was 1.26 µM (active).

With `c1ccc(C2CN3CCSC3=N2)cc1` (configuration not stated), the Potency entry in assay [1], in assay [2], in assay [3], in assay [4], in [5] and in assay [6] was “inactive” throughout. For the same molecule, the Potency entry in assay [7] is “inactive”.
